Inconclusive results are not listed. Active and inactive are the calls of the source. Calls come from the whole dose curve; as a rule, active = well fitted curve in the direction sought with a large enough effect; inconclusive = small, poorly fitted or top-dose-only effect, or another doubt; inactive = no such curve, though single readings can be large; an effect the other way counts as inactive or inconclusive.
Assay: qHTS of pediatric cancer cell lines to identify multiple opportunities for drug repurposing: Confirmatory screen for NB1643 cells (AID 1347109); note: nearly all actives have a fitted effect of over 45% in size
Conditions: NB1643 neuroblastoma cell viability; series mostly up to 45.9 µM
Summary of the method: (§1)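 Viability after 48 h compound treatment at 37C, 500-1,000 cells/well, read as ATP luminescence with CellTiter-Glo. Primary screens used 11-point (MIPE, 0.78 nM-46 µM) or 8-point (NPC, 0.59 nM-46 µM) final concentrations; follow-up screens used 11-point dilutions.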
Potency is the fitted concentration of half-maximal effect.

Row | SMILES | Potency
1 | CC[C@@]1(O)C(=O)OCc2c1cc1n(c2=O)Cc2c-1nc1ccccc1c2/C=N/OC(C)(C)C | 41.4 nM (active)
2 | CO[C@@H]1[C@@H](OC)[C@H](C)[C@@](O)(CC(=O)O)O[C@H]1[C@H](C)[C@H]1O[C@@]2(CC[C@@](C)([C@H]3CC[C@@](C)([C@@H]4O[C@@H]([C@H]5O[C@](C)(O)[C@H](C)C[C@@H]5C)C[C@@H]4OC4C[C@H](OC)[C@@H](OC)[C@H](C)O4)O3)O2)C[C@H](O)[C@H]1C (stereo partly drawn) | 737 nM (active)
3 | COc1c(C)c2c(c(O)c1C/C=C(\C)CCC(=O)OCCN1CCOCC1)C(=O)OC2 | 1310 nM (active)
4 | CC(=O)O[C@@H]1C(=O)O[C@@H]2[C@H]1OC(=O)[C@@H]2OC(C)=O | inactive
5 | Nc1ccc2cc3ccc(N)cc3nc2c1 | 7370 nM (active)

Assay: qHTS of pediatric cancer cell lines to identify multiple opportunities for drug repurposing: Confirmatory screen for A673 cells (AID 1347110); note: nearly all actives have a fitted effect of over 65% in size
Conditions: A673 Ewing sarcoma cell viability; series mostly up to 45.9 µM
Summary of the method: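 Cells plated at 500-1,000/well were treated five hours later with multi-point dilutions up to 46 µM final. After two days, CellTiter-Glo was added and luminescence read.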

Row | SMILES | Potency
6 | CC[C@@]1(O)C(=O)OCc2c1cc1n(c2=O)Cc2c-1nc1ccccc1c2/C=N/OC(C)(C)C | 11.7 nM (active)
7 | Cc1ccc(C(=O)Oc2ccc(C(O)CNC(C)(C)C)cc2OC(=O)c2ccc(C)cc2)cc1 (stereo not drawn) | 92.8 nM (active)
8 | CO[C@@H]1[C@@H](OC)[C@H](C)[C@@](O)(CC(=O)O)O[C@H]1[C@H](C)[C@H]1O[C@@]2(CC[C@@](C)([C@H]3CC[C@@](C)([C@@H]4O[C@@H]([C@H]5O[C@](C)(O)[C@H](C)C[C@@H]5C)C[C@@H]4OC4C[C@H](OC)[C@@H](OC)[C@H](C)O4)O3)O2)C[C@H](O)[C@H]1C (stereo partly drawn) | 2610 nM (active)
9 | COc1c(C)c2c(c(O)c1C/C=C(\C)CCC(=O)OCCN1CCOCC1)C(=O)OC2 | 3690 nM (active)
10 | CC(=O)O[C@@H]1C(=O)O[C@@H]2[C@H]1OC(=O)[C@@H]2OC(C)=O | inactive
11 | Nc1ccc2cc3ccc(N)cc3nc2c1 | 7370 nM (active)

Assay: qHTS of pediatric cancer cell lines to identify multiple opportunities for drug repurposing: Confirmatory screen for SK-N-MC cells (AID 1347111);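 note: cells exposed to compound for 48 h before the readout; nearly all actives have a fitted effect of over 70% in size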
Conditions: SK-N-MC cell viability; series mostly up to 45.9 µM
Summary of the method: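 SK-N-MC cells at 500-1,000 cells/well in growth media were pre-incubated 5 h, then exposed to compounds at 11-point dilutions for 48 h at 37 degrees C, 5% CO2. Viability was read as CellTiter-Glo luminescence.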

Row | SMILES | Potency
12 | CC[C@@]1(O)C(=O)OCc2c1cc1n(c2=O)Cc2c-1nc1ccccc1c2/C=N/OC(C)(C)C | 5.2 nM (active)
13 | Cc1ccc(C(=O)Oc2ccc(C(O)CNC(C)(C)C)cc2OC(=O)c2ccc(C)cc2)cc1 (stereo not drawn) | 11700 nM (active)
14 | CO[C@@H]1[C@@H](OC)[C@H](C)[C@@](O)(CC(=O)O)O[C@H]1[C@H](C)[C@H]1O[C@@]2(CC[C@@](C)([C@H]3CC[C@@](C)([C@@H]4O[C@@H]([C@H]5O[C@](C)(O)[C@H](C)C[C@@H]5C)C[C@@H]4OC4C[C@H](OC)[C@@H](OC)[C@H](C)O4)O3)O2)C[C@H](O)[C@H]1C (stereo partly drawn) | 1310 nM (active)
15 | COc1c(C)c2c(c(O)c1C/C=C(\C)CCC(=O)OCCN1CCOCC1)C(=O)OC2 | 1650 nM (active)
16 | CC(=O)O[C@@H]1C(=O)O[C@@H]2[C@H]1OC(=O)[C@@H]2OC(C)=O | 16500 nM (active)
17 | Nc1ccc2cc3ccc(N)cc3nc2c1 | 8270 nM (active)

Assay: qHTS of pediatric cancer cell lines to identify multiple opportunities for drug repurposing: Confirmatory screen for BT-12 cells (AID 1347112); note: nearly all actives have a fitted effect of over 55% in size
Conditions: BT-12 rhabdoid tumor cells, viability; series mostly up to 45.9 µM
Summary of the method: as §1

Row | SMILES | Potency
18 | CC[C@@]1(O)C(=O)OCc2c1cc1n(c2=O)Cc2c-1nc1ccccc1c2/C=N/OC(C)(C)C | 1040 nM (active)
19 | Cc1ccc(C(=O)Oc2ccc(C(O)CNC(C)(C)C)cc2OC(=O)c2ccc(C)cc2)cc1 (stereo not drawn) | inactive
20 | CO[C@@H]1[C@@H](OC)[C@H](C)[C@@](O)(CC(=O)O)O[C@H]1[C@H](C)[C@H]1O[C@@]2(CC[C@@](C)([C@H]3CC[C@@](C)([C@@H]4O[C@@H]([C@H]5O[C@](C)(O)[C@H](C)C[C@@H]5C)C[C@@H]4OC4C[C@H](OC)[C@@H](OC)[C@H](C)O4)O3)O2)C[C@H](O)[C@H]1C (stereo partly drawn) | 657 nM (active)
21 | CC(=O)O[C@@H]1C(=O)O[C@@H]2[C@H]1OC(=O)[C@@H]2OC(C)=O | inactive
22 | Nc1ccc2cc3ccc(N)cc3nc2c1 | 16500 nM (active)

Assay: qHTS of pediatric cancer cell lines to identify multiple opportunities for drug repurposing: Confirmatory screen for LAN-5 cells (AID 1347113); note: nearly all actives have a fitted effect of over 65% in size
Conditions: LAN-5 neuroblastoma cell viability; series mostly up to 45.9 µM
Summary of the method: as §1

Row | SMILES | Potency
23 | CC[C@@]1(O)C(=O)OCc2c1cc1n(c2=O)Cc2c-1nc1ccccc1c2/C=N/OC(C)(C)C | 14.7 nM (active)
24 | CO[C@@H]1[C@@H](OC)[C@H](C)[C@@](O)(CC(=O)O)O[C@H]1[C@H](C)[C@H]1O[C@@]2(CC[C@@](C)([C@H]3CC[C@@](C)([C@@H]4O[C@@H]([C@H]5O[C@](C)(O)[C@H](C)C[C@@H]5C)C[C@@H]4OC4C[C@H](OC)[C@@H](OC)[C@H](C)O4)O3)O2)C[C@H](O)[C@H]1C (stereo partly drawn) | 522 nM (active)
25 | COc1c(C)c2c(c(O)c1C/C=C(\C)CCC(=O)OCCN1CCOCC1)C(=O)OC2 | 1650 nM (active)
26 | CC(=O)O[C@@H]1C(=O)O[C@@H]2[C@H]1OC(=O)[C@@H]2OC(C)=O | inactive
27 | Nc1ccc2cc3ccc(N)cc3nc2c1 | 8270 nM (active)

Assay: qHTS of pediatric cancer cell lines to identify multiple opportunities for drug repurposing: Confirmatory screen for NB-EBc1 cells (AID 1347115); note: nearly all actives have a fitted effect of over 45% in size
Conditions: NB-EBc1 neuroblastoma cells, viability (cytotoxicity); series mostly up to 45.9 µM
Summary of the method: as §1

Row | SMILES | Potency
28 | CC[C@@]1(O)C(=O)OCc2c1cc1n(c2=O)Cc2c-1nc1ccccc1c2/C=N/OC(C)(C)C | 5.2 nM (active)
29 | Cc1ccc(C(=O)Oc2ccc(C(O)CNC(C)(C)C)cc2OC(=O)c2ccc(C)cc2)cc1 (stereo not drawn) | inactive
30 | CO[C@@H]1[C@@H](OC)[C@H](C)[C@@](O)(CC(=O)O)O[C@H]1[C@H](C)[C@H]1O[C@@]2(CC[C@@](C)([C@H]3CC[C@@](C)([C@@H]4O[C@@H]([C@H]5O[C@](C)(O)[C@H](C)C[C@@H]5C)C[C@@H]4OC4C[C@H](OC)[C@@H](OC)[C@H](C)O4)O3)O2)C[C@H](O)[C@H]1C (stereo partly drawn) | 1470 nM (active)
31 | COc1c(C)c2c(c(O)c1C/C=C(\C)CCC(=O)OCCN1CCOCC1)C(=O)OC2 | 827 nM (active)
32 | CC(=O)O[C@@H]1C(=O)O[C@@H]2[C@H]1OC(=O)[C@@H]2OC(C)=O | inactive
33 | Nc1ccc2cc3ccc(N)cc3nc2c1 | 13100 nM (active)
